{
  "source": "PubChem BioAssay AID651791",
  "about": "(National Center for Advancing Translational Sciences (NCATS), 2012)",
  "note": "Results filed as inconclusive are left out. Activity calls are given as the source filed them. Calls come from the whole dose curve; as a rule, active = well fitted inhibition curve with a large enough effect; inconclusive = small, poorly fitted or top-dose-only effect; inactive = no such curve, though single readings can be large or run the other way. Potency is the fitted concentration of half-maximal effect.",
  "data": [
    {"assay": "InCell qHTS Assay for Inhibitors of the mTORC1 Signaling Pathway in MEF (Tsc2-/-, p53-/-) Cells: Hit Validation; note: nearly all actives have a fitted effect of over 75% in size", "details": "phospho-rpS6 immunofluorescence, 24 h; activity change, negative = inhibition: at 38.3 µM (top of the series)", "text": "The mammalian target of rapamycin (mTOR) is an intracellular serine/threonine kinase Aberrant regulation of mTOR signaling plays a causative role in a number of human diseases, including cancer, benign tumors such as lymphangioleiomyomatosis (LAM) and Tuberous Sclerosis Complex (TSC), and metabolic diseases such as diabetes and obesity. This project aims to identify inhibitors of ribosomal protein S6 (rpS6) phosphorylation. The phosphorylation of rpS6 is a key event downstream of mTOR activation. The assay uses a phospho-specific antibody of phospho-rpS6 to detect inhibitors of mTOR activation. Mutations in the Tsc1 and Tsc2 genes are the underlying genetic lesions responsible for TSC, causing constitutive activation of the mTORC1 pathway and leading to profound effects on cell metabolism. Aberrant metabolism in cancer has recently received significant attention as a target to develop therapeutic agents in the treatment of cancer.1 As Tsc2-/- cells have lost the ability to respond to energy and growth factor deprivation, these cells are unable to properly down regulate cellular biosynthetic processes in response to metabolic stress, and are thus extremely sensitive to glucose deprivation-induced death.2 A central goal of this project is to explore the unique cell survival and metabolic properties of cells with Tsc1 or Tsc2 by screening for compounds that selectively target the Tsc2-/- MEFs by screening both Tsc2-/- and WT MEF cell lines. We hope to better understand these aspects of TSC physiology in order to exploit them for therapeutic benefit. NIH Molecular Libraries Probe Production Centers Network [MLPCN] NIH Chemical Genomics Center [NCGC] MLPCN Grant: NS059428 Assay Submitter (PI): Blenis, John; Harvard University\nFor quantitative high throughput analysis of mTORC1 signaling, we developed a cell-based assay for immuno-fluorescence based detection of rpS6 phosphorylation on the Acumen Explorer that will be used a platform for the primary small molecule screen. Mouse embryonic fibroblasts (MEFs) are cultured in 1536-well plates using DMEM + 10% FBS. Twenty-four hrs after plating, test compounds (solubilized in DMSO) are delivered and incubated with the cells for 24 hrs at 37 degree Celsius. Following the incubation, media with compound is aspirated and the cells are fixed in 4% paraformaldehyde (PFA) containing PBS + 0.2% TX-100. Next, PFA is aspirated, cells are washed two times with PBS plus 0.2% TX-100 and the cells are blocked for 1 hr at room temperature (blocking buffer: LiCOR Blocking Buffer plus 0.2% TX-100). This is followed by aspiration and staining with Alexa-488 conjugated-phospho-rpS6 Ser235/236 antibody for 2 hours at room temperature (Cell Signaling Technology # 4803, 1:50 dilution in blocking buffer). Cells are washed two times with PBS plus 0.2% TX-100, and stained with 10 uM propidium iodide (PI) for 20-25 minutes for cell number measurement (1:500 dilution of Hoescht staining is also added for IN Cell imaging). The plates are scanned on the Acumen Explorer laser scanning instrument (TTP Labtech) using the 488nm laser for simultaneous excitation of the Alexa-488 and PI. The fluorescence emission from the Alexa-488 conjugated rpS6 phospho-235/236 antibody staining is selected using a […] band pass filter. Fluorescence emission from the PI stain is selected using a 575-640 nm band pass filter. The normalized phospho-S6 staining is calculated as the ratio of the integrated Alexa 488 intensity divided by the integrated PI intensity for the single concentration rapamycin control (7.5 nM) and DMSO columns. […] Inhibition of the pathway is defined based on the normalized phospho-S6 intensity in rapamycin treated cells. […]", "units": {"activity change, negative = inhibition": "%"}, "values": [
      {"compound": "CCOc1ccc(CN(CCc2ccc3c(c2)OCO3)Cc2ccc(C)cc2)cc1", "activity change, negative = inhibition": -100},
      {"compound": "Cc1ccccc1-c1nc(CN2C(=O)CN=C(c3ccccc3)c3ccccc32)c(C)o1", "activity change, negative = inhibition": -100},
      {"compound": "CCOc1ccc(NC(=O)CSc2oc(-c3ccccc3)nc2S(=O)(=O)c2ccc(Cl)cc2)cc1", "Potency": "3.69 µM (active)"},
      {"compound": "O=C(Nc1ccon1)c1cccn(Cc2cccc(Cl)c2)c1=O", "activity change, negative = inhibition": -100},
      {"compound": "Cc1ccccc1-n1c(/C=C/c2ccccc2F)nc2ccccc2c1=O", "activity change, negative = inhibition": -100},
      {"compound": "CCN(CC)CCSc1nc2ccccc2c(=O)n1-c1ccc(Cl)cc1", "activity change, negative = inhibition": -100},
      {"compound": "Cc1ccc(-n2c(/C=C/c3ccc(Br)s3)nc3ccccc3c2=O)cc1C", "activity change, negative = inhibition": -100},
      {"compound": "Cc1ccccc1-n1c(/C=C/c2c(C)[nH]c3ccccc23)nc2ccccc2c1=O", "activity change, negative = inhibition": -100},
      {"compound": "CCN(CC)C(=O)c1ccc(NC(=O)CCn2nc(-c3ccc(C)cc3)c3ccccc3c2=O)cc1", "activity change, negative = inhibition": -100},
      {"compound": "COc1ccc2nc(NC(=O)c3nc(S(=O)(=O)Cc4cccc(C)c4)ncc3Cl)sc2c1", "Potency": "18.5 µM (active)"}
    ]}
  ]
}
